# Measured values taken from PubChem BioAssay (NCATS).
# Inconclusive results are not listed. Where a call stands in place of a potency, no number is given. Unmarked numbers belong to inactive results. Active and inactive are the calls of the source. The call rests on the fitted dose curve; in most records, active means well fitted curve in the direction sought with a large enough effect; inconclusive means small, poorly fitted or top-dose-only effect, or another doubt; inactive means no such curve, though single readings can be large; an effect the other way counts as inactive or inconclusive.
# Tests used:
# [1] = qHTS of pediatric cancer cell lines to identify multiple opportunities for drug repurposing: Primary screen for TC32 cells (AID 1347089); further: nearly all actives have a fitted effect of over 60% in size
# Summary of the method: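 TC32 cells, 500-1,000/well in growth medium, compound-treated 48 h at 37 °C; viability from CellTiter-Glo luminescence. Primary screen: MIPE 11-point (0.78 nM–46 µM final), NPC 8-point (0.59 nM–46 µM final); confirmatory at 11-point dilutions.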
# [2] = qHTS of pediatric cancer cell lines to identify multiple opportunities for drug repurposing: Primary screen for DAOY cells (AID 1347090); further: nearly all actives have a fitted effect of over 55% in size
# Summary of the method: (§1)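 Eight- or eleven-point concentration series, 48 h treatment at 37 degrees C in growth media; readout CellTiter-Glo luminescence. Potency and efficacy were taken from the concentration-response curves.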
# [3] = qHTS of pediatric cancer cell lines to identify multiple opportunities for drug repurposing: Primary screen for SJ-GBM2 cells (AID 1347091)
# Summary of the method: as §1
# [4] = qHTS of pediatric cancer cell lines to identify multiple opportunities for drug repurposing: Primary screen for A673 cells (AID 1347092); further: nearly all actives have a fitted effect of over 45% in size
# Summary of the method: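 A673 cells (500-1,000 cells/well) were treated 48 hours at 37 degrees C with compounds at 11-point (0.78 nM to 46 µM) or 8-point (0.59 nM to 46 µM) dilutions. Viability read by CellTiter-Glo luminescence; concentration-response curves fitted.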
# [5] = qHTS of pediatric cancer cell lines to identify multiple opportunities for drug repurposing: Primary screen for SK-N-MC cells (AID 1347093)
# Summary of the method: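 Metabolically active cells were quantified by ATP-dependent luminescence (CellTiter-Glo, 15 min at room temperature) following 48 h treatment. Cells had been plated at 500-1,000 per well and settled for 5 h beforehand.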
# [6] = qHTS of pediatric cancer cell lines to identify multiple opportunities for drug repurposing: Primary screen for BT-37 cells (AID 1347094)
# Summary of the method: (§2)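 Luminescence from CellTiter-Glo served as readout of metabolically active cells after 48 h compound exposure. Titrations: MIPE 11-point, from 0.78 nM; NPC 8-point, from 0.59 nM (final). Concentration-response curves came straight from the primary screen.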
# [7] = qHTS of pediatric cancer cell lines to identify multiple opportunities for drug repurposing: Primary screen for U-2 OS cells (AID 1347096); further: nearly all actives have a fitted effect of over 50% in size
# Summary of the method: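 Cells (500-1,000/well) in growth media were settled 5 h at 37 degrees C, then given compounds for 48 h. Viability was read as CellTiter-Glo luminescence. Primary runs used MIPE at 11 points (0.78 nM-46 µM) and NPC at 8 points (0.59 nM-46 µM); follow-ups used 11 points.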
# [8] = qHTS of pediatric cancer cell lines to identify multiple opportunities for drug repurposing: Primary screen for Saos-2 cells (AID 1347097); further: nearly all actives have a fitted effect of over 40% in size
# Summary of the method: as §2
# [9] = qHTS of pediatric cancer cell lines to identify multiple opportunities for drug repurposing: Primary screen for SK-N-SH cells (AID 1347098); further: nearly all actives have a fitted effect of over 65% in size
# Summary of the method: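 Cells (500-1,000/well) rested 5 h, then received compounds for 48 h; metabolically active cells were measured by CellTiter-Glo luminescence. Final concentrations spanned up to 46 µM (MIPE, 11-point) or 0.59 nM-46 µM (NPC, 8-point) in primary screens, 11-point in follow-ups.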
# [10] = qHTS of pediatric cancer cell lines to identify multiple opportunities for drug repurposing: Primary screen for NB-EBc1 cells (AID 1347095)
# Summary of the method: as §2
# Potency means the concentration at half of the fitted maximal effect.
Structure (SMILES),Potency [1],Potency [2],Potency [3],Potency [4],Potency [5],Potency [6],Potency [7],Potency [8],Potency [9],Potency [10]
C[C@@H]1O[C@@H](O[C@H]2CC[C@@]3(C)[C@H](CC[C@@H]4[C@H]3C[C@@H](O)[C@]3(C)[C@@H](C5=CC(=O)OC5)CC[C@]43O)C2)C[C@H](O)[C@@H]1O[C@H]1C[C@H](O)[C@H](O[C@H]2C[C@H](O)[C@@H](O)[C@@H](C)O2)[C@H](C)O1 (stereo in doubt),380 nM (active),270 nM (active),121 nM (active),171 nM (active),108 nM (active),112 nM (active),340 nM (active),679 nM (active),555 nM (active),
CN(C)CCN(C)C(=O)c1ccc(NC(=O)Nc2ccc(-c3nc(N4CCOCC4)c4ccn(CC(F)(F)F)c4n3)cc2)cc1,147 nM (active),1480 nM (active),105 nM (active),2960 nM (active),26.4 nM (active),48.5 nM (active),4690 nM (active),418 nM (active),7640 nM (active),935 nM (active)
NS(=O)(=O)c1cc(Cl)c(Cl)c(S(N)(=O)=O)c1,inactive,inactive,inactive,inactive,inactive,inactive,inactive,inactive,inactive,inactive
COc1cc(C=CC(=O)O)ccc1O,inactive,inactive,inactive,inactive,20900 nM (active),inactive,inactive,inactive,inactive,inactive
CNC(=O)[C@H](CC1=CN=C2C=CCC=C12)NC(=O)[C@@H](CC(=O)NO)CC(C)C,inactive,29.6 nM (active),inactive,46.9 nM (active),5.9 nM (active),685 nM (active),inactive,,1210 nM (active),
COc1cc([C@@H]2c3cc4c(cc3[C@@H](O[C@@H]3O[C@@H]5CO[C@@H](C)O[C@@H]5[C@H](O)[C@@H]3O)[C@H]3COC(=O)[C@H]23)OCO4)cc(OC)c1O,1040 nM (active),1480 nM (active),590 nM (active),1480 nM (active),469 nM (active),485 nM (active),,3320 nM (active),,187 nM (active)
CN1CC(=O)N2C(Cc3c([nH]c4ccccc34)[C@H]2c2ccc3c(c2)OCO3)C1=O (some centres undefined),inactive,inactive,inactive,inactive,inactive,inactive,inactive,,,inactive
Cc1ccc(S(=O)(=O)Nc2nc3ccccc3nc2Nc2ccc3nsnc3c2)cc1,inactive,407 nM (active),57.5 nM (active),1.3 nM (active),51.2 nM (active),37.6 nM (active),,45.7 nM (active),,645 nM (active)
NC(=O)c1noc([C@H](CCCC2CCCCC2)CC(=O)NO)n1,inactive,14800 nM (active),18700 nM (active),9350 nM (active),7430 nM (active),21700 nM (active),inactive,,,
CCC[C@@H](NC(=O)[C@@H]1[C@H]2CCC[C@@H]2CN1C(=O)[C@@H](NC(=O)[C@@H](NC(=O)c1cnccn1)C1CCCCC1)C(C)(C)C)C(=O)C(=O)NC1CC1,inactive,inactive,18700 nM (active),inactive,23500 nM (active),,inactive,,,inactive
CS(=O)(=O)c1ccc(C2=C(c3ccccc3)C(=O)OC2)cc1,inactive,inactive,inactive,inactive,inactive,inactive,inactive,inactive,,inactive
CCN1C[C@H](C)n2c(c(O)c3c(=O)n(Cc4ccc(F)c(Cl)c4)nc(C(=O)NC)c32)C1=O,inactive,inactive,inactive,inactive,inactive,inactive,inactive,inactive,inactive,inactive
O=C(c1ccc(F)c(F)c1Nc1ccc(I)cc1F)N1CC(O)([C@H]2CCCCN2)C1,inactive,18700 nM (active),4690 nM (active),23.5 nM (active),1480 nM (active),1090 nM (active),14800 nM (active),1870 nM (active),6070 nM (active),1660 nM (active)
CCC=CC[C@H]1C(=O)CC[C@@H]1CC(=O)OC,inactive,inactive,inactive,inactive,inactive,inactive,inactive,inactive,19200 nM (active),inactive
Cc1ccccc1-n1c(Cn2nc(-c3cccc(O)c3)c3c(N)ncnc32)nc2cccc(C)c2c1=O,inactive,1180 nM (active),16.6 nM (active),4.7 nM (active),41.8 nM (active),54.4 nM (active),,59 nM (active),,
O=C(O)C1=CO[C@@H](O[C@@H]2O[C@H](CO)[C@H](O)[C@H](O)[C@H]2O)[C@@H]2C(CO)=CC[C@H]12,inactive,inactive,inactive,inactive,inactive,inactive,inactive,,21500 nM (active),
